PubChem BioAssay (NCI)
About 83,000 compounds went through this panel and 20% of them were active in at least one assay; those are over-represented in the sample as a whole.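 Interpretation: 100, growth as untreated; towards 0, rising growth inhibition; 0, no net growth; 0 to -100, cell death. Compounds scoring below 10 were considered active.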 The source made the active and inactive calls.

tested on: NCI-H522 lung; assay: NCI-60 one-dose screen, 48 h (100 = growth as untreated, 0 = no growth, -100 = all killed); settings: 10 µM unless noted

Structure (SMILES) | growth
c1ccc2c(c1)oc1cc3sccc3nc12 | 93% (inactive)
CC1=C(C(=O)OCC2CCN(C(=O)OC(C)(C)C)CC2)[C@H](c2cccc(C#N)c2)C2=C(CC(C)(C)CC2=O)N1 | 8.74% (active)
O=C(c1nc2ccccc2[nH]1)C1C(c2ccc([N+](=O)[O-])cc2)C2CC3CCCCC3N2[C@@]12C(=O)Nc1cc(Cl)ccc12 (some centres undefined) | 34.7% (inactive)
Nc1ccn(C2O[C@H](CO)[C@@H](O)[C@H]2O)c(=O)n1 (some centres undefined) | 71.2% (inactive)
Nc1ccc(-n2c(=O)oc3ccc(Cl)cc3c2=O)c(Cl)c1 | -20.1% (active)
CC1=C(C(=O)OCC2CCN(C(=O)OC(C)(C)C)CC2)[C@@H](c2cccc(C#N)c2)C2=C(CC(C)(C)CC2=O)N1 | 29.6% (inactive)
N#Cc1c(N)nc2c(c1N)C(c1ccc(F)cc1)c1ccc(N)cc1O2 (centres undefined) | 86.4% (inactive)
COc1ccc(Cn2c(Br)c3c(c2-c2cc(OC)c(OC)c(OC)c2)CCc2sc(NC(=O)c4ccc(OC)cc4)nc2-3)cc1 | 85.4% (inactive)
O=c1cc(NC2CCN(CCCc3ccccc3)CC2)c2cc(Cl)ccc2o1 | -31.2% (active)
Brc1ccc(Oc2ccc(Nc3ncnc4onc(-c5ccccc5)c34)cc2)cc1 | 97.8% (inactive)
NNC(=O)CNC(=O)Nc1n[nH]c(=S)s1 | 88.7% (inactive)
COc1ccc(Cn2c(Br)c3c(c2-c2cc(OC)c(OC)c(OC)c2)CCc2sc(NC(C)=O)nc2-3)cc1 | 13.4% (inactive)
COc1ccc(/C=C2\NC(=O)NC2=O)cc1O | 98% (inactive)
Cc1cc2c(c(C)c1Cl)C(=O)/C(=C/c1ccco1)O2 | 85.3% (inactive)
